This is a sample that favours compounds with a hit; in the whole collection about 11% have one here.
USP17 block = blocks human USP17 ubiquitin-rhodamine cleavage | actives 6.5% (n = 47,000) | purified USP17, Ub-rhodamine cleavage fluorescence, 3 h | inhibition, % at 50 µM | A8MUK1
USP28 block = blocks human USP28 ubiquitin-rhodamine cleavage; purified USP28, Ub-rhodamine cleavage fluorescence, 30 min; actives 3% (n = 47,000); Q96RU2; inhibition, % at 25 µM
USP30 block = blocks human USP30 ubiquitin-rhodamine cleavage; Q70CQ3; purified USP30, Ub-rhodamine cleavage fluorescence; inhibition, % at 25 µM; actives 5.3% (n = 47,000)
Target sequence (Q70CQ3 whole entry, looked up): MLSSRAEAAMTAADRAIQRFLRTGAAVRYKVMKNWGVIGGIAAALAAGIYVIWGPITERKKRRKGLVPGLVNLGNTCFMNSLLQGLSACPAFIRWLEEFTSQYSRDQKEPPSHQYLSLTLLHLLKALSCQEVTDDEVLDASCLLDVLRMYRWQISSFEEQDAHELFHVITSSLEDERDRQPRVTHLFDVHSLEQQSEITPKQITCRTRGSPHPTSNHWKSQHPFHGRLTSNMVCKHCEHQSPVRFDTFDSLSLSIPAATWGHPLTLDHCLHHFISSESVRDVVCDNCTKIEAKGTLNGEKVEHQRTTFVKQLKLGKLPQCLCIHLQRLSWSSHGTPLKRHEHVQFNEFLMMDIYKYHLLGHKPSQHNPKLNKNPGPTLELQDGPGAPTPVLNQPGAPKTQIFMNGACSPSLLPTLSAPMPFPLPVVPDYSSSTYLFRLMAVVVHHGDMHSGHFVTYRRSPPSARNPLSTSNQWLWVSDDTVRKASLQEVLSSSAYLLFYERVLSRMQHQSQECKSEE
Starred values were filed as active, the others as inactive; i = inactive; . = not tested or not shown. Rule as the data show it: active = inhibition above about 30%; inactive = the rest.

SMILES | USP17 block | USP28 block | USP30 block
CCOc1ccc(NC(=O)Cn2c(=O)n(CCCCC(=O)NCCc3ccccc3)c(=O)c3ccccc32)cc1 | 17 | 8 | 28
COc1cccc(CNC(=O)c2ccc3c(c2)NC(=O)C2CCCN32)c1OC (centres undefined) | 54* | -10 | -32
CN(C)S(=O)(=O)c1cccc(NC(=O)c2cc(F)cc(F)c2)c1 | 13 | 19 | 24
Cc1ccccc1OCCSc1nc2ccccc2n1CC(=O)NC1CC1 | 31* | 7 | 50*
COc1cc2c(cc1OC)CN(c1ncnc3sccc13)CC2 | -62 | . | .
Cc1nc(C2CCN(C(=O)c3cccnc3)C2)nc2c1CCC(=O)N2CC1CCCCC1 (centres undefined) | 3 | 5 | 9
Cn1cc(CN2CCc3nc(-c4ccccn4)[nH]c(=O)c3C2)cn1 | -40 | -21 | -17
CC(=O)O[C@@H]1[C@H]2[C@H](C)[C@H](O)CC[C@]2(C)C2C(=O)[C@H](O)[C@H]3/C(=C(\CCC=C(C)C)C(=O)O)[C@@H](OC(C)=O)C[C@]3(C)[C@@]2(C)[C@H]1O (some centres undefined) | 14 | 1 | 11
O=C(Nc1nccn(-c2ccc3c(c2)CCC3)c1=O)c1ccccc1 | 0 | 6 | 16
CCc1ccccc1Nc1cc(C(=O)NCc2cccnc2)c2ccccc2n1 | -13 | -23 | -47
COc1ccc(NC(=O)CSc2nc3ccccc3[nH]2)cc1OC | -24 | -5 | -10
Nc1ccc(F)c(NS(=O)(=O)c2ccccc2)c1 | 58* | 41* | -74
O=C(c1cc(C2CC2)[nH]n1)N1CCN(Cc2ccccc2)CC1 | 18 | 17 | 34*
Cc1cccc2c(=O)c3c([nH]c12)CCN(CC(=O)NCc1ccccc1)C3 | -167 | -28 | -154
COc1ccc(-c2cc3c(=O)n(CC(=O)NCCCN4CCCC4=O)ncn3n2)cc1 | 13 | 5 | 26
CCN(CC)S(=O)(=O)c1ccc(C)c(NC(=O)CSc2nnc(-c3ccncc3)n2Cc2ccccc2)c1 | -7 | 2 | 12
Cc1nc(-c2ccc(O)c(C(=O)O)c2)cc(C2CCNCC2)n1 | -32 | 1 | -9
COc1cc2c(cc1OC)C(c1ccccc1)N(Cc1ccno1)CC2 (centres undefined) | 0 | 3 | 20
O=C(Nc1cccc(S(=O)(=O)NC2=NCCC2)c1)c1cc(-c2ccccc2)n[nH]1 | 39* | 42* | 37*
Cc1ccc(Cn2ccc3nc(N4CCN(C)CC4)ncc3c2=O)cc1 | 13 | 3 | 25
COCCC(=O)N1CC2(CCN(Cc3ccc(-c4ccccc4)cc3)CC2)C1 | -6 | 1 | 21
COCCCN1CCS(=O)(=O)c2c(Cl)c(F)nc(Oc3ccc(C#N)cc3)c21 | 80* | 20 | -16
O=C(Cn1cc(S(=O)(=O)N2CCOCC2)ccc1=O)N1CCCc2ccccc21 | 2 | 8 | 13
COc1cccc(-n2c(CNCc3cccnc3)nc3ccc([N+](=O)[O-])cc3c2=O)c1 | 36* | 36* | 68*
Cc1nc2ccccc2c2oc(C(=O)Nc3ccc4c(c3)OCCO4)cc12 | 0 | 22 | -9
SMILES | USP17 block | USP28 block | USP30 block
Cc1cccc(S(=O)(=O)N2CCC(c3cc(N)on3)CC2)c1 | -3 | -8 | -14
CC(=O)N1CCc2cc(S(=O)(=O)NC(Cc3ccccc3)C(=O)NCc3ccc4c(c3)OCO4)ccc21 (centres undefined) | 56* | 52* | 54*
CCc1nc(N)n(CC(=O)N2CCCc3ccccc32)c(=O)c1C | 76* | 18 | 54*
O=C1Nc2ccc(S(=O)(=O)NCCCO)c3cccc1c23 | 0 | 14 | 8
Cc1ccc2c(Nc3cccc(F)c3)c(C(=O)N3CCOCC3)cnc2n1 | -12 | -23 | -51
Cc1ccc(S(=O)(=O)N2CCCCC2C(=O)Nc2nc3ccc(S(C)(=O)=O)cc3s2)cc1 (centres undefined) | -19 | 8 | -8
Cc1cc(C)c2[nH]c3c(c(=O)c2c1)CN(CC(=O)NCc1ccccc1)CC3 | -22 | -28 | -27
CC(=O)N1CCc2cc(S(=O)(=O)NCc3ccc(C)cc3)ccc21 | 57* | -2 | 0
O=C1CC(C(=O)Nc2ccccc2)N=C(N2CCN(c3ccccc3F)CC2)N1 (centres undefined) | 2 | 18 | 33*
COc1cccc(C(=O)Nc2cnc(N3CCOCC3)nc2)c1 | -5 | 8 | 0
CC1=C(C(=O)Nc2ccccc2C)C(c2cccc(OCc3ccccc3)c2)n2ncnc2N1 (centres undefined) | 2 | 13 | 21
Cc1cc(C)cc(NC(=O)c2cccc(-c3noc(C)n3)c2)c1 | -7 | -1 | -2
CCN(CC)C(=O)CN1CCC(Nc2nc3c(c(=O)[nH]2)CCCC3)CC1 | -14 | -9 | -27
COc1cc(O)cc2c1C(=O)O[C@@H](C[C@H]1CCC[C@H](C)O1)C2 | -11 | 4 | 0
Cc1ccc(NC(=O)c2sc(=S)n(CCc3ccccc3)c2N)cc1 | 76* | 21 | 44*
COc1cccc(OC)c1C(=O)Nc1cccc(-c2ccc(N3CCCC3)nn2)c1 | 36* | 10 | 5
CCc1nc(-c2ccc(C(=O)N3CCN(c4ccc(C(C)=O)cc4)CC3)cc2)no1 | 2 | 4 | -4
CCOC(=O)C1CCN(C(=O)c2ccc3c(c2)NC(=O)C2CCCN32)CC1 (centres undefined) | 73* | 12 | 11
COc1cc(O)c2c(O)c3c(cc2c1)C[C@@]1(O)CC(=O)C(C(N)=O)=C(O)[C@@]1(O)C3=O | 30* | 41* | -120
COc1cc(-n2cnc3cc(C(=O)NCCN4CCOCC4)ccc32)cc(OC)c1OC | 8 | 3 | 0
COc1ccc(NC(=O)CN2CCN(c3ccc(C(C)=O)cc3)CC2)cc1S(=O)(=O)N1CCCCC1 | 36* | 10 | 54*
O=c1[nH]ncn1-c1ccc(OCc2ccccc2)cc1 | 21 | 9 | -3
CCc1ccc(NC(=O)CSC2=NC3(CCCC3)Nc3ccccc32)cc1 | 4 | -14 | -52
COc1ccc(C(=O)NCCc2c[nH]c3ccccc23)cc1[N+](=O)[O-] | -11 | 39* | 3
O=C(CCn1c(=O)c2ccccc2n(Cc2ccccc2F)c1=O)NCc1ccco1 | -3 | -13 | -26
SMILES | USP17 block | USP28 block | USP30 block
Cc1ccc(NC(=O)N2CCC3(CC2)NC(=O)C(CC(C)C)NC3=O)cc1 (centres undefined) | 43* | 17 | 46*
Cn1c(=O)cc(SCC(=O)N2CCN(c3ccc([N+](=O)[O-])cc3)CC2)c2ccccc21 | -102 | -176 | i
CC(=O)NC(Cc1ccccc1)c1nc2ccccc2n1Cc1ccccc1C (centres undefined) | -19 | -14 | -22
COCC1CN(C(=O)c2cccn2C)Cc2cn(CC3CC3)nc21 (centres undefined) | 12 | 1 | 17
CCc1cccc2c1NC(=O)[C@]21[C@@H]2C(=O)N(c3ccc4ccccc4c3)C(=O)[C@@H]2[C@@H]2CCCN21 | -133 | -203 | i
COC[C@@H]1C[C@@]1(CN1CCN(S(C)(=O)=O)CC1)c1ccccc1 | -19 | 5 | 17
CC(C)c1ccc(C2CC(=O)c3cnc(NC(=O)Cc4ccccc4)nc3C2)cc1 (centres undefined) | -1 | 10 | -3
COc1ccc(-c2cc3nc(CCNC(=O)c4ccc(OC)s4)nn3cn2)cc1 | -2 | -4 | -4
Cc1cc(O)c(Oc2cc(C)cc(O)c2O)c(O)c1 | 47* | 47* | 31*
Cc1nc(-c2ccc(-n3cc(C(=O)Nc4cccc(F)c4)c(C)n3)cc2)no1 | 51* | 7 | 16
